FGF22 binding: binders of human FGF22 protein, primary screen, FGF22 synaptogenesis inhibitor project, biophysical, thermal shift, single point. 340,000 tested, 1.5% active. activity (Tm shift, normalised), % at 9.99 µM. recombinant FGF22 thermal shift, SYPRO orange fluorescence; percent of sucrose octasulfate shift, DMSO zero;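 active = mean Tm shift, scaled 0 neutral to 100 positive control, at about 1.3% or above, every replicate too, limit read from the data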
ERAP1 inh: human ERAP1 aminopeptidase inhibitors, primary screen, biochemical, single point, plate reader; recombinant ERAP1, Leu-AMC fluorescence, 60 min; inhibition, % at 10.7 µM; 340,000 tested, 0.15% active; AID 652197, 2013;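 active = mean replicate inhibition of at least 30%, or all replicates individually reaching that 30% level; inactive = mean below 30% and not every replicate reaching it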;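 note: 0% = neutral control wells and 100% = L-leucinethiol positive control wells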
Casp6 inh: human caspase-6 inhibitors, primary screen, biochemical, VEID-R110 fluorescence, single point, set 2; purified caspase-6, Z-VEID-R110 cleavage fluorescence; 350,000 tested, 0.53% active; inhibition, % at 12.5 µM; P55212;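 active = mean inhibition across replicates at least about 35%, with every replicate also reaching that limit, limit read from the data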;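 note: 0% = median of neutral control wells and 100% = no fluorescence left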
SIRT5 block: SIRT5 desuccinylase inhibitors, primary screen, biochemical, fluorescence imaging, single point, set 5. NAD-dependent protein deacylase sirtuin-5, mitochondrial (Homo sapiens), Q9NXA8. Purified SirT5, succinyl-peptide AMC, trypsin-coupled fluorescence. inhibition, % at 15 µM. 330,000 tested, 1.1% active. AID 652115, 2013; in the data active = inhibition above about 15%
Numbers without * were called inactive; x = not tested or not shown. The list is not random: actives were taken first. Their share in the collection is about 3.1%.

SMILES	FGF22 binding	ERAP1 inh	Casp6 inh	SIRT5 block
CCOc1cc(C(=O)OC(C)C(=O)Nc2ncc(Cl)cc2Cl)ccc1OCC(=O)N1CCOCC1 (stereo not given)	44*	1	1	-2
CCc1ccc(NC(=O)C(=O)NCC(O)c2ccccc2)cc1 (stereo not given)	43*	0	2	-2
O=C1C=C(NCCc2cc(Br)c(O)c(Br)c2)C(=O)c2ncccc21	0	6	96*	0
O=C(C[C@H]1CC[C@@H]2[C@H](COC[C@@H](O)CN2Cc2nccs2)O1)NCc1ccc(-c2ccccc2)cc1	0	0	0	-1
CS(=O)(=O)N(CC(=O)N1CCCC1)c1ccc(F)cc1	0	-6	1	x
CCOC(=O)c1cc(-c2ccc(F)cc2)nc2c1c(=O)[nH]c(=O)n2Cc1ccccc1	0	3	1	1
CC(C)c1ccc(C(=O)N2CCCC(c3cc(C(=O)Nc4ccccc4Cl)no3)C2)cc1 (stereo not given)	0	-2	57*	x
CC1CCN(Cc2cc(=O)oc3cc(O)c(Cl)cc23)CC1	0	60*	6	-7
C[C@@H]1CN([C@H](C)CO)C(=O)c2cc(NS(=O)(=O)c3cn(C)cn3)ccc2O[C@@H](C)CCCCO[C@@H]1CN(C)S(=O)(=O)c1ccc(F)cc1	1	-1	1	-1
C[C@@H]1CCCCO[C@@H](CN(C)C)[C@@H](C)CN([C@H](C)CO)C(=O)c2cc(NS(C)(=O)=O)ccc2O1	0	-3	2	-4
C[C@H](CO)N1C[C@H](C)[C@H](CN(C)Cc2ccccc2)Oc2ccc(NC(=O)c3ccncc3)cc2C1=O	1	-2	-1	1
C[C@H](CO)N1C[C@H](C)[C@@H](CN(C)CC2CC2)Oc2ccc(NC(=O)Cc3cn(C)c4ccccc34)cc2CC1=O	0	4	x	13
C[C@H](CO)N1C[C@H](C)[C@H](CN(C)Cc2ccc(-c3ccccc3)cc2)Oc2c(NC(=O)C3CC3)cccc2C1=O	0	1	-2	1
COCCCN1C(=O)C(=O)/C(=C(/O)c2ccc(S(=O)(=O)N3CCCCC3)cc2)C1c1ccc(O)cc1 (stereo not given)	43*	1	0	0
Nc1c(C(=O)NCCc2ccccc2)nnn1Cc1ccc(Br)cc1F	43*	-2	1	0
CCCSc1ccc([C@@H]2[C@H]3C(=O)N(CC)C(=O)[C@H]3[C@]3(C(=O)OC)CCCN23)cc1	0	0	-8	36*
COc1ccc(CN(C)C[C@H]2OCCCC[C@@H](C)Oc3ccc(NC(=O)NC4CCCCC4)cc3C(=O)N([C@H](C)CO)C[C@H]2C)cc1	0	-1	2	19*
COc1cc2c(cc1OC)CN1CCc3cc(OC)c(OC)cc3C1C2 (stereo not given)	0	1	4	23*
Cc1noc(C)c1S(=O)(=O)Nc1ccc2c(c1)CC(=O)N([C@@H](C)CO)C[C@@H](C)[C@@H](CN(C)C(=O)NC(C)C)O2	0	9	0	7
Cc1ccccc1-c1ccc(CN2C(C(C)C)C(=O)N(Cc3cn(CCC4OCCO4)nn3)CCS2(=O)=O)cc1 (stereo not given)	0	9	4	4
C[C@H](CO)N1C[C@H](C)[C@@H](CN(C)Cc2ccccc2)Oc2ncc(Br)cc2C1=O	0	2	2	0
CC(C)CC#Cc1ccc2c(c1)O[C@@H](CN(C)C(=O)c1cccc(F)c1)[C@H](C)CN([C@@H](C)CO)S2(=O)=O	-1	0	2	22*
C/C=C/c1cnc2c(c1)C(=O)N([C@@H](C)CO)C[C@H](C)[C@@H](CN(C)Cc1ccc3c(c1)OCO3)O2	0	3	1	-2
CCOC(=O)Cc1cc(=O)[nH]n(-c2ccccc2)c1=O	44*	-3	-2	x
Cc1ccc(S(=O)(=O)Nc2ccc3c(c2)C(=O)N([C@H](C)CO)C[C@H](C)[C@H](CN(C)Cc2ccc(Cl)c(Cl)c2)OCCCC[C@@H](C)O3)cc1	x	-3	2	15
SMILES	FGF22 binding	ERAP1 inh	Casp6 inh	SIRT5 block
Cc1ccc(S(=O)(=O)Nc2ccc3c(c2)C(=O)N([C@H](C)CO)C[C@H](C)[C@H](CN(C)Cc2ccc(C(F)(F)F)cc2)OCCCC[C@H](C)O3)cc1	0	2	-3	32*
O=C(O)C[C@H]1C[C@@H]2c3cc(NC(=O)c4ccc5c(c4)OCO5)ccc3O[C@@H]2[C@@H](CO)O1	-1	0	-1	8
C/C(=N\NC(=O)CN1CCN(S(=O)(=O)c2ccc(C)cc2)CC1)c1ccc(O)cc1	0	x	1	15*
CO[C@@H]1CC[C@H]2CCN(C)C(=O)CCCN(C)C(=O)c3cccc(C#N)c3OC[C@@H]1O2	0	0	7	2
CCO[C@@H]1OC(C(=O)N2CCN(C)CC2)=C[C@H](c2ccccc2)[C@H]1CCCO	0	1	-2	-1
O=S(=O)(O)c1ccc(O)c2cc(Nc3ccccc3)ccc12	1	4	x	63*
CNc1nc(Cl)c(SC)c(NC2CCCCC2)n1	0	1	0	x
O=C(C[C@@H]1C=C[C@H](NS(=O)(=O)c2ccccc2)[C@H](CO)O1)N1CCc2ccccc2C1	0	0	1	8
Cc1cc(C(=O)Nc2cccc(C)c2C)n(-c2ccccc2)n1	0	1	3	-2
CC(C)OCCCNC(=O)Cc1ccc(F)cc1	43*	5	3	0
CCn1c(SCC(=O)N2CCCC2)nc2ccccc21	44*	-3	-2	-7
N#Cc1ccccc1COC(=O)CCCC1=NS(=O)(=O)c2ccccc2N1	0	-1	1	32*
Cc1noc(C)c1S(=O)(=O)Nc1ccc2c(c1)C(=O)N([C@@H](C)CO)C[C@H](C)[C@H](CN(C)Cc1ccc(C(F)(F)F)cc1)OCCCC[C@@H](C)O2	0	0	-5	x
CO[C@@H]1CN(C)C(=O)c2ccc(NC(=O)C3CCCC3)cc2OC[C@@H](C)NC[C@@H]1C	0	-2	-1	0
C[C@@H]1CCCCO[C@@H](CN(C)S(=O)(=O)c2ccc(F)cc2)[C@H](C)CN([C@H](C)CO)C(=O)c2cc(NC(=O)Nc3ccc(C(F)(F)F)cc3)ccc2O1	x	-2	1	15*
COc1cccc(C(C(=O)NC2CCCCC2)N(C(=O)c2cccs2)c2ccc3c(c2)OCO3)c1 (stereo not given)	44*	0	-1	-1
COCCNC(=O)NC(=O)CN1CCN(C(c2ccccc2)c2ccccc2)CC1	43*	-2	-1	0
CC(=O)N(c1ccc2oc(=O)sc2c1)S(=O)(=O)c1ccc(C(=O)O)cc1	0	28	28	20*
Cc1nc(C)c(-c2csc(Nc3ccc(S(N)(=O)=O)cc3)n2)s1	0	0	0	1
